# ChEMBL document CHEMBL3433997, “St. Jude Leishmania screening dataset” (2016)
# “And” between values parts separate entries of the source, which are not always exact repeats. Equal entries are not always repeated.
# How the values were obtained:
# Format in all cases: functional
# [1] = target: Solute carrier family 2, facilitated glucose transporter member 1 (Homo sapiens) (UniProt P11166); assay: ST_JUDE_LEISH: Cytotoxicity at 2uM final concentration against transgenic Leishmania Mexicana promastigotes LmGLUT1 that are glucose transport deficient and complemented with the human glucose transporter GLUT1. Activity is measured by DNA content using SYBR green in vitro
# [2] = target: Hexose transporter 1 (Plasmodium falciparum) (UniProt O97467); assay: ST_JUDE_LEISH: Cytotoxicity at 2uM final concentration against transgenic Leishmania Mexicana promastigotes LmPfHT that are glucose transport deficient and complemented with the Plasmodium falciparum hexose transporter. Activity is measured by DNA content using SYBR green in vitro
# [3] = target: Glucose transporter (Leishmania mexicana) (UniProt O61059); assay: ST_JUDE_LEISH: Cytotoxicity at 2uM final concentration against transgenic Leishmania Mexicana promastigotes LmGT2 that are glucose transport deficient and complemented with the L. Mexicana glucose transporter 2. Activity is measured by DNA content using SYBR green in vitro
# Solute carrier family 2, facilitated glucose transporter member 1 (Homo sapiens), sequence (P11166 whole entry): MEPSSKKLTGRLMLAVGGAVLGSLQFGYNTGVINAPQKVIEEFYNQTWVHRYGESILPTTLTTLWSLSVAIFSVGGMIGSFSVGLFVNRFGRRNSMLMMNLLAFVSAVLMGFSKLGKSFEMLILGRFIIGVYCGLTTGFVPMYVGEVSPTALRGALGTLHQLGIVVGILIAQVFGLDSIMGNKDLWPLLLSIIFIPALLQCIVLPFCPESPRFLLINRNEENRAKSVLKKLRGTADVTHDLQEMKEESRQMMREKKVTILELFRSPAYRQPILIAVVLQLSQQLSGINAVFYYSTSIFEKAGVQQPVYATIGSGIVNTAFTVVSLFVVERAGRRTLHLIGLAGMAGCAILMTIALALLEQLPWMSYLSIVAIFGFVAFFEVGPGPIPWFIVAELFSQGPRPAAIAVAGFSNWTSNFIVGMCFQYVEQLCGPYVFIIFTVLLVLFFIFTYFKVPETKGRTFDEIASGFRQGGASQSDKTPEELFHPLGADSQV
SMILES,inhibition [1],inhibition [2],inhibition [3]
CCOc1cc2ncnc(Nc3ccc(OCc4ccccc4OC)c(OC)c3)c2cc1OCC,5.01%,2.81%,0.35%
O=C(NCCN1CCCC1)c1ccc(-c2cccc(-c3nc4cc(F)ccc4[nH]3)c2)cc1,-0.16%,0%,-0.53%
O=C(Nc1ccc(Cl)cc1)c1ccc(CN2CCCN(Cc3ccc(F)cc3)CC2)cc1,5.91%,1.23%,0.03%
c1cc(CNC2CCCC2)cc(-c2ccc(CNc3ccc4ncccc4c3)cc2)c1,-0.78%,0.28%,-2.51%
CC1(C)N=C(N)N=C(N)N1c1cc(Cl)c(Cl)cc1Cl,-2.58%,-2.74%,-3.01%
CC(C)CCN1CCCN(Cc2cccc(NC(=O)c3ccc(-c4ccccc4)cc3)c2)CC1,2.17%,0.14%,-0.09%
N=C1c2ccccc2CN1CC(=O)c1ccc(Cl)c(Cl)c1,0.66%,2.37%,2.53%
CC1CCCC(NCc2c(O)ccc3ccccc23)C1 (stereo unspecified),3.58%,3.22%,3.69%
Cc1cc2nc(-c3ccc(OCC(=O)NCc4ccc(C(C)(C)C)cc4)cc3)[nH]c2cc1C,6.86%,7.11%,6.35%
Cc1nnsc1C(=O)Nc1cccc(-c2ccc(-c3nc4cc(F)ccc4[nH]3)cc2)c1,3.93%,3.3%,4.66%
CCOC(=O)C(NC(=O)c1ccc([N+](=O)[O-])o1)C(C)C (stereo unspecified),-1.7%,-1.51%,-2.33%
COc1ccccc1C1CCN(C2CCC(NC(=O)/C=C/c3cc(C(F)(F)F)cc(C(F)(F)F)c3)CC2)CC1 (stereo unspecified),-3.08%,-0.91%,-2.77%
COc1ccc2ncc(F)c([C@H](O)CN3CCC(NCc4ccc5c(c4)NC(=O)CS5)CC3)c2c1,-1.54%,-0.25%,-1.73%
O=C(C=Cc1ccc(Cl)c(Cl)c1)NCCCCCN1CCCC(CCCNS(=O)(=O)c2ccc(Br)cc2)C1 (stereo unspecified),5.1%,3.96%,2.95%
CCc1ccc(-n2c(NC(=O)c3ccccc3)nc3ccc(S(=O)(=O)NC(C)C(C)C)cc32)cc1 (stereo unspecified),-1.74%,-1.8%,-1.72%
CCc1nc2c(N)nc(N)nc2nc1-c1ccc(OC)cc1,0.85%,0.84%,1.23%
COc1ccc(NC(=O)Nc2nc(-c3ccc(Cl)c(C)c3)cs2)cc1N1CCN(C)CC1,0.68%,3.54%,2.63%
CC(C)(CNC(=O)[C@@H]1CCCN(Cc2ccc(Cl)cc2)C1)c1nc(-c2ccc(Cl)c(O)c2)c(-c2ccncc2)[nH]1,-1.45%,0.41%,0.77%
O=C(N[C@@H](Cc1ccccc1)[C@H](O)CNC1CCc2ccccc2C1)c1cc(C2CCCC2)cc(N2CCCC2=O)c1 (stereo partly specified),-3.59%,2.21%,-4.47%
O=C1OC(c2ccccc2)(c2ccccc2)CN1CC1CCN(Cc2ccc(O)c(Cl)c2)CC1,70%,70.4%,32.2%
CC(=O)Nc1ccc([N+](=O)[O-])c2c(Br)cccc12,8.2%,8.74%,10.4%
O=C(Nc1ccccc1)Nc1cccc(-c2cccc(-c3nc4cc(F)ccc4[nH]3)c2)c1,2.45%,2.61%,1.59%
N#Cc1ccc2c(c1)CN(CC[C@H]1CC[C@H](NC(=O)/C=C/c3c[nH]c4ccccc34)CC1)CC2,7.48% and 1.99%,6.9% and 1.06%,5.69% and -2.35%
Nc1ccc2[nH]cc(C3CCN(CCC4CCN(C(=O)/C=C/c5ccc(Cl)c(Cl)c5)CC4)CC3)c2n1,1.27%,-0.31%,-0.02%
COc1ccc2ncc(F)c(C(O)CN3CCC(NCc4ccc5c(n4)NC(=O)CO5)CC3)c2c1 (stereo unspecified),-0.67% and 5.77%,2.57% and 4.56%,-3.55% and 1.93%
CC1CN(c2cc(=O)n(Cc3ccc(NC(=O)Nc4ccc(-c5ccccc5)cc4)cc3)cn2)CC(C)N1 (stereo unspecified),1.33%,1.47%,-0.75%

SMILES,inhibition [1],inhibition [2],inhibition [3]
CS(=O)(=O)c1ccc2[nH]c(-c3cc(-c4ccc(OCCN5CCOCC5)cc4)cnc3N)nc2c1,6.63%,6.02%,4.16%
COc1cc(F)c2ncc(Cl)c([C@H](O)CN3CCC(NCc4cc5c(cn4)OCCO5)CC3)c2c1,7.62%,7.47%,2.15%
COCCCNC(=O)[C@H]1CNCCN1C(=O)c1ccccc1,1%,0.97%,3.67%
Cc1cccc2nc(-c3cccc(-c4cccc(CNCc5cccc(N)c5)c4)c3)[nH]c12,1.24%,2.66%,1.47%
COc1cc(CNCCCCCCNCc2cc(OC)cc3ccccc23)c2ccccc2c1,10.8%,11.7%,10.4%
NC1=NC(CCc2ccccc2)N(c2ccc(Cl)cc2)C(N)=N1 (stereo unspecified),7.41%,1.15%,1.06%
CN1CCN(Cc2ccc(OCc3cccc(COc4ccc(CN5CCN(C)CC5)cc4I)c3)c(I)c2)CC1,1.53%,0.72%,-0.68%
Cc1cc(N)c2cc(NC(=O)c3cccc(C(=O)Nc4ccc5nc(C)cc(N)c5c4)c3)ccc2n1,-0.38%,2.01%,-2.06%
COc1ccc(C2CC(=O)C3=C(C2)NC(C)=C(C(=O)OC2CCCC2)C3c2cccc(O)c2)cc1OC (stereo unspecified),4.21%,1.05%,0.17%
Oc1ccccc1CNCC12CC3CC(CC(C3)C1)C2,3.18%,2.08%,2.13%
CN(C)CCNCc1cccc(-c2ccc3c(Nc4cc(O)c(Cl)cc4F)ccnc3c2)c1,3.57%,5.09%,3.04%
O=c1cc(NCCCNC2CCOc3c(Cl)cccc32)[nH]c2ccccc12 (stereo unspecified),0.96%,1.67%,2.03%
O=C(Nc1ccc(OC(F)(F)F)cc1)NC1CCN(c2ccnc3ccccc23)CC1,6.11%,5.45%,-1.28%
COc1ccc2nccc(C(=O)NC3CCC(CCN4CCc5cc(C#N)ccc5C4)CC3)c2c1 (stereo unspecified),7.23%,5.23%,6.71%
N#Cc1ccc(N2CCN(Cc3ccc(-c4ccc(-c5nc6cc(F)ccc6[nH]5)s4)cc3)CC2)nc1,6.42%,5.07%,4.78%
Cc1cc(C)cc(OCC(O)CN(Cc2cc(Cl)cc(Cl)c2)C(=O)Nc2ccc(Cl)cc2)c1 (stereo unspecified),0.89%,-0.94%,-0.48%
COc1cccc(-c2cc3nc4c(c(NCCCn5ccnc5)n3n2)CCCC4)c1,2.73%,5.03%,2.77%
Cc1cc(C(F)(F)F)nn1-c1ccc(NC(=O)c2ccco2)cc1,-2.06%,-1.65%,-1.05%
CCCCCCNC(=O)C1Cc2c([nH]c3ccccc23)C2(CCN(CCc3ccccc3)CC2)N1 (stereo unspecified),2.97%,0.47%,0.55%
Cc1ccc(-c2csc(C)n2)c(C)c1,1.21%,2.19%,2.4%
CCCCCc1cc(OC(C)=O)c2c(c1)OC(C)(C)C=C2C1=CCN(Cc2ccccc2)CC1,1.74%,1.45%,-1.92%
CN1CCN(CC2(Nc3nccc(NCCc4cn(C)c5ccccc45)n3)CCCCC2)CC1,0.99%,1.78%,-1.09%
O=C(Nc1cccc(CN2CCCN(Cc3cccnc3)CC2)c1)c1ccc(Cl)c(Cl)c1,5.01%,4.16%,5.38%
COc1ccc(CCNc2nc(NCCc3cnc[nH]3)nc(NCc3cccc4ccccc34)n2)cc1OC,7.46%,10.1%,4.1%
CN1CCCc2ccc(NC(=O)c3cc(-c4ccc(Cl)cc4)cs3)cc2C1,1.97%,4.89%,1.2%
N=C(N)NN=Cc1ccc2c(c1)Cc1ccccc1-2,8.82%,8.08%,6.46%
